Sampled rows, rich in hits. Any-hit rate of the full collection: about 5.9%.
KB-V1 MDR tox: kills drug-selected multidrug resistant KB-V1 cells; KB-V1 MDR cells viability, CellTiter-Glo, 72 h; Potency, µM (highest dose often 46.1 µM), most hits filed as cytotoxic; 400,000 tested, 3.4% active; AID 1347076; further: on the % scale 0 is the no-effect control and ±100 the full control effect; nearly all actives have a fitted effect of over 60% in size
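Luminescent ATP read-out (CellTiter-Glo, 10 min) measures survival of drug-selected KB-V1 MDR cells after 72 h, 37 degrees C compound exposure. Medium: phenol-red-free DMEM, 10% FBS. Values from fitted concentration-response curves.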
TGFb inhibitor: blocks TGF-b signaling; HepG2 CAGA-GFP TGF-b/SMAD3 reporter, GFP fluorescence, 18 h; TGF-beta stimulated, 500 pg/mL final; AID 588855; 410,000 tested, 1.2% active; Potency, µM (top dose mostly 46.1 µM), without a hit: at the highest dose activity, negative = inhibition, actives largely listed as inhibitors; further: on the % scale 0 is the no-effect control and ±100 the full control effect; nearly all actives have a fitted effect of over 65% in size
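GFP signal (ex488/em500-530) from TGF-beta-stimulated HEPG2 CAGA-GFP cells, 500 pg/mL final, 18 h at 37 degrees C in DMEM plus 1% FBS, normalized to unstimulated and DMSO-stimulated controls.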
ATXN2 expr inh: ATXN2 expression inhibition; HEK-293 ATXN2-luciferase reporter, luminescence, 24 h; Potency, µM (top dose mostly 57 µM), for inactives: at the highest dose activity change, negative = inhibition, actives largely listed as inhibitors; 360,000 tested, 0.72% active; AID 1745845; further: on the % scale 0 is the no-effect control and ±100 the full control effect; nearly all actives have a fitted effect of over 55% in size
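ATXN2-luciferase reporter cells (luciferase flanked by upstream and downstream ATXN2 gene portions) were treated 24 h at 37 °C with compounds at up to 57 uM. SteadyGlo luminescence gave expression; GF-AFC fluorescence gave viability.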
HepG2 viability: kills HepG2 cells in TGF-b inhibitor counter-screen | HepG2 CAGA-GFP viability, ATP luminescence, 18 h | Potency, µM (doses to about 46.1 µM), for inactives: at the highest dose activity change, negative = cytotoxicity, most hits filed as cytotoxic | 410,000 tested, 0.76% active
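CellTiter-Glo luminescence gave cytotoxicity after 18 hours at 37 degrees C. The cells were HepG2 CAGA-GFP in 1% FBS DMEM, stimulated with 500 pg/mL TGF-beta after compound addition. %Activity was normalised to no-cell wells (complete cell-killing) and DMSO (no toxicity), and curves were fitted and classified.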
KB-3-1 tox: KB-3-1 parental cell cytotoxicity; AID 1347075; 400,000 tested, 1.4% active; Potency, µM (top dose mostly 46.1 µM), hits mostly cytotoxic; KB-3-1 viability, CellTiter-Glo ATP luminescence, 72 h; further: on the % scale 0 is the no-effect control and ±100 the full control effect; nearly all actives have a fitted effect of over 60% in size
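72 h, 37 °C compound treatment of KB-3-1 parental cells; CellTiter-Glo added, 10 min, luminescence read. Data corrected against DMSO-only plates and normalized before curve fitting.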
ATXN viability: viability counter-screen for ATXN expression inhibitors; Potency, µM (highest dose often 56.7 µM), usual class: cytotoxic; 400,000 tested, 0.49% active; S2 cells (HEK-293 line with an ATXN2-luciferase reporter) viability, CellTiter-Fluor protease fluorescence, 24 h; further: nearly all actives have a fitted effect of over 40% in size
An asterisk follows results filed as active; ! = not confirmed by another sample. The call rests on the fitted dose curve; in most records, active means well fitted curve in the direction sought with a large enough effect; inconclusive means small, poorly fitted or top-dose-only effect, or another doubt; inactive means no such curve, though single readings can be large; an effect the other way counts as inactive or inconclusive. Potency means the concentration at half of the fitted maximal effect.

What do the screens show for `COc1ccc(-c2ccc(NC(=O)c3ccco3)cc2)nn1`?
KB-V1 MDR tox: inconclusive; TGFb inhibitor: -11%; ATXN2 expr inh: inconclusive; HepG2 viability: 5µM*; KB-3-1 tox: 10µM*; ATXN viability: inactive

Results for CC1CCN(C(=O)Cn2c(SCC(=O)Nc3nccs3)nc3ccccc32)CC1 ?
KB-V1 MDR tox: 4.6µM*; TGFb inhibitor: 2%; ATXN2 expr inh: -12%; HepG2 viability: -5%; KB-3-1 tox: inactive; ATXN viability: inactive

What do the screens show for `Cc1ccc(C(=O)CC(=O)c2cc(Cl)ccc2O)cc1`?
KB-V1 MDR tox: inactive; TGFb inhibitor: inconclusive; ATXN2 expr inh: -26%; HepG2 viability: -62%; KB-3-1 tox: inactive; ATXN viability: inactive

What do the screens show for `CCc1ccc(NC(=O)CSc2cn(CC(=O)N3CCOCC3)c3ccccc23)cc1`?
TGFb inhibitor: 0%; HepG2 viability: -24%

What do the screens show for `O=S(=O)(NCc1csc(-c2ccccc2)n1)c1ccccc1`?
HepG2 viability: -9%

What do the screens show for `O=C(CSc1nc2cc(Cl)c(Cl)cc2[nH]1)c1ccc2c(c1)OCO2`?
KB-V1 MDR tox: 8.2µM*; TGFb inhibitor: 14%; ATXN2 expr inh: -28%; HepG2 viability: 11%; KB-3-1 tox: 15µM*

Results for CCOc1cc(S(=O)(=O)N(Cc2ccccc2)Cc2ccccc2)c(OCC)cc1-n1cnnn1 ?
KB-V1 MDR tox: 3.7µM*; TGFb inhibitor: -24%; ATXN2 expr inh: 7%; HepG2 viability: -1%; KB-3-1 tox: inactive; ATXN viability: inactive

Results for CCN1CCCC1CNC(=O)c1cnn(-c2nccc(-c3cccs3)n2)c1C1CC1 (stereo not given) ?
ATXN viability: inactive

Results for CCc1ccccc1NC(=O)Nc1ccc2c(c1)N(CC)C(=O)c1ccccc1S2 ?
TGFb inhibitor: 11µM*; HepG2 viability: -34%

Results for Cc1ccc(S(=O)(=O)Oc2ccccc2/C=N/N=C(N)N)cc1 ?
KB-V1 MDR tox: inactive; TGFb inhibitor: inconclusive; ATXN2 expr inh: -30%; HepG2 viability: -74%; KB-3-1 tox: inactive; ATXN viability: inactive

How did CCn1cc(C(=O)OCC(=O)Nc2ccc(C)c(Cl)c2)c(=O)c2ccc(C)nc21 do in these assays?
KB-V1 MDR tox: inconclusive; TGFb inhibitor: -1%; ATXN2 expr inh: 1%; HepG2 viability: -39%; KB-3-1 tox: inactive

What do the screens show for `COC(=O)[C@]12CCCCC=C1N(CCc1ccc(OC)c(OC)c1)C(=O)[C@H](CC(=O)N1CCN(C(=O)c3ccco3)CC1)C2`?
KB-V1 MDR tox: inconclusive; KB-3-1 tox: inactive

Results for Nc1cccc2c(O)cccc12 ?
KB-V1 MDR tox: inconclusive; TGFb inhibitor: 6%; ATXN2 expr inh: -7%; HepG2 viability: 13%; KB-3-1 tox: inconclusive; ATXN viability: inactive

How did COc1ccc2cc(C(=O)C3CCCN(Cc4cnc(C)s4)C3)ccc2c1 (stereo not given) do in these assays?
KB-V1 MDR tox: 9.2µM*; TGFb inhibitor: -25%; ATXN2 expr inh: inconclusive; HepG2 viability: -14%; KB-3-1 tox: inconclusive; ATXN viability: inactive

How did O=c1c2ccccc2nc2n1C(CSCc1ccc(Cl)cc1Cl)CS2 (stereo not given) do in these assays?
KB-V1 MDR tox: 5.8µM*; TGFb inhibitor: -5%; ATXN2 expr inh: -27%; HepG2 viability: -14%; KB-3-1 tox: inconclusive; ATXN viability: inactive

How did O=C(CNC(=O)C1CCCCC1)OCC(=O)c1ccccc1 do in these assays?
KB-V1 MDR tox: inconclusive; TGFb inhibitor: 0%; HepG2 viability: -4%; KB-3-1 tox: inconclusive

Results for O=C(Nc1cn(-c2ccccc2)nc1-c1ccc(F)cc1)c1ccccc1 ?
KB-V1 MDR tox: 16µM*; TGFb inhibitor: -7%; ATXN2 expr inh: 3%; HepG2 viability: 4%; KB-3-1 tox: inactive; ATXN viability: inactive

What do the screens show for `CO[C@H]1C=CO[C@@]2(C)Oc3c(C)c(O)c4c(O)c(c5c(c4c3C2=O)NC2(CCN(CC(C)C)CC2)N=5)=NC(=O)C(C)=CC=C[C@H](C)[C@H](O)[C@@H](C)[C@@H](O)[C@@H](C)[C@H](OC(C)=O)[C@H]1C`?
ATXN2 expr inh: -10%

What do the screens show for `CC(C)CSc1oc(-c2ccco2)nc1S(=O)(=O)c1ccc(Br)cc1`?
KB-V1 MDR tox: inconclusive; TGFb inhibitor: 0%; ATXN2 expr inh: -16%; HepG2 viability: -15%; KB-3-1 tox: inactive; ATXN viability: inactive

How did COc1ccc(/C=C2\SC(=S)N(CCCC(=O)N3CCN(C)CC3)C2=O)cc1 do in these assays?
KB-V1 MDR tox: inactive; TGFb inhibitor: inconclusive; ATXN2 expr inh: inconclusive; HepG2 viability: -51%; KB-3-1 tox: inactive; ATXN viability: inconclusive

What do the screens show for `O=C1NC[C@H](CCCCN2C[C@H](Cc3ccccc3)N(CC3CCCCC3)C(=O)C2=O)N(CC2CCCCC2)C1=O`?
KB-V1 MDR tox: inactive; ATXN2 expr inh: -22%; KB-3-1 tox: inactive; ATXN viability: 14µM*

How did O=C(O)CCNc1ccc(NCCC(=O)O)c2c1C(=O)c1ccccc1C2=O do in these assays?
KB-V1 MDR tox: inactive; TGFb inhibitor: 2%; HepG2 viability: -21%; KB-3-1 tox: inconclusive; ATXN viability: inconclusive

How did S=C(NCCc1ccccc1)NCc1cccc(Cl)c1 do in these assays?
KB-V1 MDR tox: inactive; TGFb inhibitor: 13µM*; ATXN2 expr inh: 1%; HepG2 viability: -44%; KB-3-1 tox: inactive; ATXN viability: inactive

What do the screens show for `COc1ccc(S[C@@H](CCN2CC[C@H](NC(=O)OCc3ccccc3)CCC2=O)c2ccccc2)cc1`?
KB-V1 MDR tox: inconclusive; TGFb inhibitor: 13µM*; ATXN2 expr inh: -32%; HepG2 viability: -39%; KB-3-1 tox: 13µM*!; ATXN viability: inconclusive

Results for COc1ccc(-n2c(COc3cccc4ccccc34)nnc2SCC#N)cc1 ?
KB-V1 MDR tox: inactive; TGFb inhibitor: inconclusive; ATXN2 expr inh: -13%; HepG2 viability: 0%; KB-3-1 tox: inconclusive; ATXN viability: inactive

How did C=C(C(=O)O)c1ccc2ccccc2c1 do in these assays?
KB-V1 MDR tox: inactive; TGFb inhibitor: 3%; HepG2 viability: 0%; KB-3-1 tox: inactive

Screening results deposited in PubChem BioAssay by National Center for Advancing Translational Sciences (NCATS).
